Tgondii IFNg – blocks Toxoplasma gondii growth in the presence of IFN-gamma | activity change, negative = inhibition, % (test concentration not listed) | 69,000 compounds, 3.8% hits | Toxoplasma gondii growth in IFN-gamma-treated host cells; active compounds read low; in the data active = activity change below about -70%, passing the limit was not always enough;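 note: host cells are HeLa cells infected with Toxoplasma gondii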
Of the large screens only hits and unclear results are named; the others gave an inactive call; ! = not active in a repeat. Shown is part of a subset that was picked to be rich in hits.

CC(=O)c1c(C)nn(CC(=O)N2C[C@H]3CC=CC[C@H]3C2)c1C	none
Cc1oc(C2CCN(C(=O)c3ccc(OC(F)(F)F)cc3)CC2)nc1C(=O)N(C)C	none
O=C(Nc1cnc2n1CCCC2)c1cc(-n2cccn2)ccc1Cl	none
CN1CCN(c2ccc(OC(F)(F)F)c(Nc3ncc4c(n3)-c3c(c(C(N)=O)nn3CCO)CC4)c2)CC1	Tgondii IFNg -81
Cc1nc2ccccc2nc1CN1CCC(CNC(=O)NC(C)C)C1 (configuration not stated)	none
Cc1cccc(C2(O)C(=O)N(Cc3nc(-c4ccccc4)oc3C)c3ccccc32)c1 (configuration not stated)	none
COc1ccc(S(=O)(=O)Nc2ccc3c(c2)C(=O)N([C@H](C)CO)C[C@@H](C)[C@@H](CN(C)S(=O)(=O)c2ccc(Cl)cc2)OCCCC[C@H](C)O3)cc1	Tgondii IFNg -117.2
Cc1cc(C)n(Cc2cc(C(=O)N3CCN(C)C[C@@H]3c3ccccc3)n[nH]2)n1	none
COc1ccc(-c2cc(=S)sc(N)c2C#N)cc1OC	none
CCOC(=O)C1CCCN(C(=O)c2ccc(-c3nc(CN4CCc5ccccc54)c(C)o3)cc2)C1 (configuration not stated)	none
CN(C)Cc1cnc2n1CCN(Cc1nccs1)CC2	none
NC(=O)C1(N2CCCCC2)CCN(c2ncc(NC(=O)c3ccc(Cl)cc3)cc2C(=O)O)CC1	none
Cn1cc(C(CNC(=O)Nc2ccccc2F)c2cccnc2)c2ccccc21 (configuration not stated)	none
Cc1cc(C)n(CC2(CNC(=O)CN3CCCN(C)CC3)CC2)n1	none
Cc1cc(C(=O)N2CCc3c(nc[nH]c3=O)C2)c(NC(=O)C(C)(C)C)s1	none
COc1ccc(S(=O)(=O)Nc2ccc3c(c2)CCC(=O)N3CC(C)C)cc1	none
Cc1oc(-c2ccc(OC(C)C)cc2)nc1Cn1nnc(C(=O)Nc2cccc(Cl)c2C)c1C	Tgondii IFNg -118
CCOC(=O)c1[nH]c(C)c(CN2CC3CCCN3C[C@@H]2C)c1C (some centres not stated)	none
NC(=O)c1cc2c(s1)-c1cc(Cl)ccc1SC2	Tgondii IFNg -79
Cn1cc(S(=O)(=O)Nc2ccccc2N2CCOCC2)c(C(F)(F)F)n1	none
Cc1cc(Nc2ccc(NC(=O)c3ccc(Nc4ccnc5ccccc45)cc3)cc2)nc(N)n1	Tgondii IFNg -78
COCC(=O)N1CCn2c(COCc3cccc(C)n3)cnc2C1C (configuration not stated)	none
CCCCN(C)C(=O)c1ccc(-c2nc(CN3CCN(c4ccccc4)CC3)c(C)o2)cc1	none
COCC1(N(C)C(=O)CCNC(=O)c2ccc(F)cc2)CC1	none
COc1ccc(NC(=O)c2nnn(Cc3nc(-c4ccccc4)oc3C)c2C)cc1	Tgondii IFNg -94
CCOc1ccc(-c2nc(Cn3nnc(C(=O)Nc4cc(OC)ccc4OC)c3C)c(C)o2)cc1	none
CN(C)CCNC(=O)c1cc(-c2cnc(NCc3ccccc3)nc2)cn1C	none
Cc1ccc(OC(=O)c2c(-c3ccccc3)nnc3ccccc23)cc1	Tgondii IFNg -106
OCC1(CCc2ccccc2)CCCN(c2ncnc3nc[nH]c23)C1 (configuration not stated)	none
O=C1CCc2cc(C(=O)CSc3ccc(Cl)cc3Cl)ccc2N1	none
N#Cc1ccc(N2CCC3(CC2)CC(c2cccnc2)CO3)cc1 (configuration not stated)	none
Cc1cccc(S(=O)(=O)N2CCC3(CC2)Nc2ccc(Cl)cc2-n2cccc23)c1	none
O=C1N(CC2CC2)CCC12CCCN(Cc1cncc(Cl)c1)CC2 (configuration not stated)	none
Cc1noc([C@@]23COC[C@@H]2CN(Cc2ccc(C)o2)C3)n1	none
COc1ccc(-c2c(C#N)c(N)nc3c2CCc2ccccc2-3)cc1OC	Tgondii IFNg -86
CCCn1c(=O)c(C(=O)NCCN(CC)CC)c(O)c2ccccc21	none
C[C@H](CO)N1C[C@H](C)[C@H](CN(C)CC2CC2)OCCCC[C@H](C)Oc2ccc(NC(=O)c3ccccc3)cc2C1=O	Tgondii IFNg -83.4
Cc1cccc(-c2nc(C)c(CCNC(=O)C(=O)Nc3cccc([N+](=O)[O-])c3)s2)c1	none
Cc1ccc(CNc2nc(-c3nnc(-c4cccc(C)c4)o3)nc3ccccc23)cc1	none
CNC(=O)c1ccccc1Sc1ccc2c(/C=C/c3ccccn3)n[nH]c2c1	Tgondii IFNg -75.3!
Cc1noc([C@@]23COC[C@@H]2CN(C(=O)c2occc2C)C3)n1	none
CSc1ccc(CNC(=O)c2ccc(Cl)cc2)s1	none
CO[C@@H]1CN(C)C(=O)c2cc(NS(C)(=O)=O)ccc2OC[C@H](C)N(Cc2cncnc2)C[C@@H]1C	none
O=C(CN1C(=O)CCc2cc(S(=O)(=O)N3CCCC3)ccc21)Nc1ccccc1	none
CN(C)CC1(O)CCCN(S(=O)(=O)N(C)Cc2ccccc2)CC1 (configuration not stated)	Tgondii IFNg -77.9
Cc1ccc(-c2nc(Cn3nnc(-c4nc(-c5ccc(OCC(C)C)cc5)no4)c3C)c(C)o2)cc1	none
CO[C@@H]1CCN(Cc2c(C)noc2C)[C@H]2CN(Cc3cccnc3)C[C@@H]12	none
Cc1oc(-c2cccc(Cl)c2)nc1CSc1nc2c(=O)[nH]cnc2n1-c1ccccc1	Tgondii IFNg -84.2
COc1ccc2c3c(n(C)c2c1)[C@H](CO)NCC31CN(C(=O)c2cccc(F)c2)C1	none
CN(CC(=O)Nc1cccnc1)S(=O)(=O)c1ccc(Cl)cc1	none
COc1ccc(C(N)=O)cc1-c1ccc(S(C)(=O)=O)cc1	none
CC(C)NC(=O)NC1CCc2c(ccc(=O)n2CCn2cccn2)C1 (configuration not stated)	none
CCOc1ccc(CNC(=O)c2ccc(-c3nc(CN4CCc5ccccc54)c(C)o3)cc2)cc1	none
CCN(CC)CCOC(=O)C1(C2CCCCC2)CCCCC1	none
O=C(Nc1ccc(Cl)cc1)N1CCC2(CC1)Nc1ccccc1-n1cccc12	none
CC(C)(C)c1cc(-c2cc(C(F)(F)F)[nH]n2)c2c(c1)C(C)(C)CC2	Tgondii IFNg -87
CC1CCN(S(=O)(=O)c2ccc3c(ccc(=O)n3CC(=O)Nc3ccc(F)c(Cl)c3)c2)CC1	none
O=C1CC(C(=O)N2CCCC(c3ncc4c(n3)CCNC4)C2)c2ccccc2N1 (configuration not stated)	none
CC(C)NC(=O)N1CCC2(CC1)CC(c1ccncc1)C(=O)N2 (configuration not stated)	none
Cc1cccc(Nc2nc(C(=O)NCCC3=CCCCC3)nc3ccccc23)c1	none
N#Cc1cccc(-c2ccc([C@@H]3[C@H]4CN(Cc5ccccc5F)CCCCN4[C@H]3CO)cc2)c1	none
Cc1nc(N2CCN(c3ccccc3)CC2)nc2c1C(=O)CC(c1ccccc1F)C2 (configuration not stated)	none
COc1ccc(-c2cc(C(=O)Nc3ccc(C)cc3-c3cc(C)[nH]n3)no2)cc1	Tgondii IFNg -78
CC[C@@H]1C[C@H](C(F)(F)F)n2nc(C3CCN(C(=O)c4cc(C(C)C)on4)C3)cc2N1 (some centres not stated)	none
CCCN1C(=O)SC(CC(=O)Nc2ccc(OCC)cc2)C1=O (configuration not stated)	none
CC(C)CCN1C2(CCN(C(=O)c3ccno3)C2)c2ccccc2S1(=O)=O (configuration not stated)	none
Cc1cccc(C[C@H]2CN(C3CCOCC3)CC[C@H]2OCC2CC2)c1	none
Cc1oc(-c2ccc(OC(C)C)cc2)nc1CSc1nc2c(=O)[nH]cnc2n1-c1ccccc1	none
O=C(OCc1ccc(C(F)(F)F)cc1)c1cc(Cl)cc(Cl)c1	none
CCC(=O)N1CCCC(c2cc(C(F)(F)F)c3c(=O)n(C)c(=O)n(C)c3n2)C1 (configuration not stated)	Tgondii IFNg -79
CC(C)C1CN(C(=O)c2cnn3ccn(C)c23)CCCN1CC1CC1 (configuration not stated)	none
Cc1ccc(Nc2nc(C(=O)NC(C)C)nc3ccccc23)cc1	Tgondii IFNg -79
O=S(=O)(Nc1ccccc1N1CCOCC1)c1cc(Cl)sc1Cl	Tgondii IFNg -85
CCC(=O)NCCc1csc(C2CCCN(C(=O)/C=C/c3cccc(Cl)c3)C2)n1 (configuration not stated)	Tgondii IFNg -79
CCOc1ccc(C(=O)Nc2ccc(N3CCN(C(C)=O)CC3)cc2)cc1[N+](=O)[O-]	none
COCCN1CC2(CCN(C(=O)CC3CC3)CC2)COc2ccccc2S1(=O)=O	none
CN1C(=O)CCc2cc(NS(=O)(=O)Cc3cccc(Cl)c3)ccc21	none
FC(F)(F)c1cc(Sc2cc(C(F)(F)F)nc3ccccc23)c2ccccc2n1	none
CCOc1ccccc1NC(=O)Nc1ccc(-c2nc(-c3ccc(C)cc3)co2)cc1	none
COc1ccc(CNC(=O)C[C@@H]2C=C[C@H](NC(=O)c3cccc(F)c3)[C@H](CO)O2)cc1	none
CCCN1CCC(c2nc3ccc(-c4ccncc4)cn3n2)CC1	none
CO[C@@H]1CCN(C(=O)c2ccc[nH]2)[C@H]1Cc1cnn(C)c1	none
Cn1nc(C(C)(C)C)cc1C(=O)Nc1c(-c2ccccc2)c(C(F)(F)F)nn1C	Tgondii IFNg -95.4
CC(C)N(Cc1ccccc1)S(=O)(=O)c1cccs1	none
O=C(O)c1cc2n(n1)CCCN(C(=O)CCc1ccc3c(c1)OCO3)C2	none

Source: PubChem BioAssay
